Bioassay records: PubChem BioAssay, National Center for Advancing Translational Sciences (NCATS)
Pf growth 96h = inhibits malaria parasite growth, 96 h; hit rate 6.9% among 320,000; P. falciparum luciferase reporter growth, 96 h; Potency, µM (titrated, usually from 28.7 µM), without a hit: top-dose activity change, negative = inhibition, most hits filed as inhibitors; further: potency means the concentration at half of the fitted maximal effect; on the % scale 0 is the no-effect control and ±100 the full control effect
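Plates of compound plus infected erythrocytes (2% hematocrit, 0.05% parasitemia final) incubate 96 hours, 37 C, 5% CO2. Detection reagent added; reduced luminescence from the parasites' luciferase reporter flags inhibition.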
Shiga toxin inh = blocks Shiga toxin action in Vero cells. Vero cells, Shiga toxin protein synthesis inhibition reporter. inhibition, % at 38.7 µM. hit rate 9.2% among 290,000. AID 2315; in the data active means inhibition mostly above about 28%, no sharp cut-off; inactive means mostly below about 43%; further: 0% is about no effect
HCMV antiviral = inhibitors of human cytomegalovirus; HFF cells, HCMV-luciferase reporter, 72 h; active compounds read low; activity change, negative = inhibition, % at 57.5 µM; hit rate 4.5% among 410,000; AID 1259415; in the data active means activity change below about -60%; inconclusive means no clear call, values can overlap the other calls; inactive means above about -39%; further: on the % scale 0 is the no-effect control and ±100 the full control effect
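Steps: HFFs plated, 16 h 37C; compounds added; HCMV-luciferase added to MOI 1 PFU/cell; 72 h 37C; OneGlo reagent, 5 min room temperature; luminescence read, normalized to controls.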
HCV inhibitor = inhibitors of hepatitis C virus infection; Huh7.5.1 HCVcc-Cre infection, luciferase reporter, 44 h; Potency, µM (titrated, usually from 41.8 µM), inactives show at the top dose activity change, negative = inhibition, actives largely listed as inhibitors; hit rate 3.4% among 340,000; AID 651820; further: potency means the concentration at half of the fitted maximal effect; on the % scale 0 is the no-effect control and ±100 the full control effect
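Infectious HCV cell culture screen: compound-treated cells (1,000/well, pre-plated 4 h) are infected with HCVcc-Cre at roughly 0.5 moi and grown 44 h. Infection is quantified by luciferase signal after 15 min substrate incubation at room temperature.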
Pf growth 48h = inhibits P. falciparum growth in the first generation, 48 h; P. falciparum luciferase growth in erythrocytes, 48 h; Potency, µM (series often up to 28.7 µM), without a hit: top-dose activity change, negative = inhibition, hits mostly inhibitors; hit rate 5.9% among 310,000; AID 504832; further: potency means the concentration at half of the fitted maximal effect; on the % scale 0 is the no-effect control and ±100 the full control effect
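Read-out is firefly luciferase luminescence from an integrated reporter in P. falciparum, so falling signal marks reduced parasite growth. Infected erythrocytes were at 2% hematocrit and 0.1% parasitemia (final) in Albumax-supplemented RPMI 1640.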
CHX counter = counter-screen hit for Shiga toxin inhibitors, cycloheximide; cell reporter, cycloheximide protein synthesis inhibition counterscreen; max response, %; hit rate 12% among 300,000; AID 2314; in the data active means max response mostly above about 13%, no sharp cut-off; inactive means mostly below about 14%; further: read at 38.3 µM for the half of the compounds with a filed dose; 0% is about no effect
* hit, by the source's call; i = inactive; ? = inconclusive; · = not tested or not shown; [ ] = remark or other dose. A selection: hits, their analogues and other compounds. The true share with any hit is near 21%. Unless noted, the call rests on the fitted dose curve; in most records, active means well fitted inhibition curve with a large enough effect; inconclusive means small, poorly fitted or top-dose-only effect, or another doubt; inactive means no such curve, though single readings can be large or run the other way.

SMILES | Pf growth 96h | Shiga toxin inh | HCMV antiviral | HCV inhibitor | Pf growth 48h | CHX counter
CC12CCC(=O)C=C1CCC1C2C(O)CC2(C)C(c3csc(N)n3)CCC12 (stereo unspecified) | · | · | -22.1 | ? | · | ·
CCN(CC)C(=S)NC(=O)c1cc(OC)c(OC)c(OC)c1 | -40.1%[1.15 µM] | 20.7 | 14.5 | ? | 25.8% | 1.8
COc1ccccc1NS(=O)(=O)c1cc(NC(=O)c2ccccc2F)ccc1N1CCOCC1 | 9.28µM* | -13.1 | 6.0 | ? | 0.0% | 2.2
COc1ccc(C(=O)NCc2nnc(SCC(=O)Nc3ccc(C)cc3)n2-c2ccccc2)cc1 | · | · | -11.5 | · | · | ·
CCCC(=O)Nc1ccc(C(=O)NNC(=S)NC(=O)c2cccs2)cc1 | 7.9% | -6.6 | -22.2 | -16.1% | 33.2% | -2.0
Cc1cc(=O)[nH]c(N/N=C/c2ccc(Br)s2)n1 | ? | 29.3 | 58.2 | -19.0% | 8.6% | 26.9*
N[C@@H](Cc1c[nH]c2ccccc12)c1nnc(SCc2ccccc2)o1 | 55.3% | -19.8 | -2.1 | -0.7% | 59.8% | -2.0
CC(Oc1ccc(Cl)cc1Cl)C(=O)NCc1ccncc1 (stereo unspecified) | -23.2% | -2.3 | 0.1 | -20.5% | 37.3% | -3.2
O=C(c1ccc2ccccc2c1)N1CCc2ccccc21 | ? | 47.8 | -22.8 | -11.0% | -20.7% | 37.0*
COc1cccc(/C=C2/CCC(CN(C)C)C2=O)c1 (stereo unspecified) | · | · | -86.9* | ? | · | ·
CCOc1ccccc1NC(=O)CCn1ccnc1 | 33.4% | -3.2 | -17.4 | 6.8% | 36.8% | 0.8
CCOC(=O)c1csc(NC(=O)c2cccs2)n1 | 67.0% | 102.8* | 13.4 | -4.6% | 108.9% | 33.0*
Cc1ccc(Nc2nnc(-c3ccc(C)c(S(=O)(=O)N4CCOCC4)c3)c3ccccc23)cc1 | · | · | 5.5 | · | · | ·
Cc1ccc(NC(=O)c2cc(NC(=O)c3ccco3)ccc2N2CCCCC2)cc1 | -29.1% | 9.6 | -63.7* | ? | 6.57µM* | -1.4
COc1ccc(-c2ccnc(SCC(=O)c3ccc(OC)c(OC)c3)n2)cc1 | 17.0% | -14.7 | -16.8 | ? | 20.7% | -1.2
O=S(=O)(c1cccs1)N1CCC(CO)(Cc2ccc(Cl)cc2)CC1 | 0.738µM* | -1.4 | 21.4 | ? | 25.2% | 1.1
CCC(C(=O)Nc1ccc(N2CCOCC2)c(S(=O)(=O)Nc2ccccc2OC)c1)c1ccccc1 (stereo unspecified) | · | · | -81.2* | ? | · | ·
NC(N)=NCCN1CCCCCCC1 | ? | · | · | · | -29.4%[12.8 µM] | ·
O=C(CSc1nc2ccccc2c(=O)n1C1CC1)NCc1ccccc1 | 14.7µM* | -34.6 | 30.8 | 7.6% | -9.1% | -6.8
COc1cc2c(cc1OC)C1O[C@](CCCCN3C(=O)c4ccccc4C3=O)(C2)OC2=C1C(=O)c1ccccc1C2=O | 0.338µM* | i | · | · | ? | -1.5
Oc1ccc(C=NCC2COc3ccccc3O2)cc1 (stereo unspecified) | -19.1% | 24.4 | 1.8 | 1.9% | 4.6% | -3.1
CC(C)Cn1c(C(C)C)nc([N+](=O)[O-])c1S(=O)(=O)c1ccc(F)cc1 | ? | -8.2 | -72.1* | ? | 10.4µM* | -4.6
O=C(COC(=O)c1c[nH]c(=O)[nH]c1=O)Nc1ccccc1Br | 9.7% | -7.9 | -12.6 | 13.0% | 14.7% | -2.4
CC(C)c1ccc(NC(=O)CSC2=Nc3ccccc3C3=NC(CCC(=O)NCc4ccco4)C(=O)N23)cc1 (stereo unspecified) | · | · | 14.3 | · | · | ·
Nc1ccc2c(c1)C(=O)c1ccccc1-2 | · | · | 39.3 | ? | · | ·
SMILES | Pf growth 96h | Shiga toxin inh | HCMV antiviral | HCV inhibitor | Pf growth 48h | CHX counter
CC(=O)N1CCC(=NNc2ccc(S(=O)(=O)N3CCOCC3)cc2[N+](=O)[O-])CC1 | ? | -4.5 | -27.4 | ? | 4.9% | -2.0
COc1ccccc1-n1c(SCC(=O)OC(C)C)nc2cccnc21 | -6.3% | -5.4 | -30.9 | 1.3% | ? | -0.9
COc1ccc2c3c(c(=O)oc2c1)C1O[C@](CCCCN2C(=O)c4ccccc4C2=O)(Cc2cc(OC)c(OC)cc21)O3 | 40.6%[5.75 µM] | i | · | · | 1.51µM* | -1.9
COc1ccc2cc1Oc1ccc(cc1)CC1c3c(cc4c(c3Oc3cc5c(cc3OC)CCN(C)C5C2)OCO4)CCN1C (stereo unspecified) | 5.36µM* | · | · | · | 5.36µM* | ·
Cc1n[nH]c(C)c1CCN(C)Cc1cn(C)nc1-c1ccc2c(c1)OCCO2 | 1.31µM* | -9.9 | 15.5 | 2.2% | 28.4% | -1.7
Cc1cc(C(=O)Nc2ccc(S(=O)(=O)N3CCOCC3)cc2)c(C)o1 | -1.4% | -13.2 | 16.3 | 6.3% | -1.4% | -2.8
CC(=O)c1ccc2c3c(cccc13)C(=O)N(CCc1ccccc1)C2=O | -18.4% | 48.6* | 16.8 | 2.6% | 35.5% | 31.8*
CCOc1ccc2nc(N3CCC(C(=O)N4CCN(c5ncccn5)CC4)CC3)sc2c1 | ? | 38.6 | 19.7 | -11.1% | -1.9% | 25.7*
CCOC(=O)c1ccc(NC(=O)CN2C(=O)c3cccnc3Oc3ccc(Cl)cc32)cc1 | · | · | 0.0 | · | · | ·
O=C(OCc1nc2ccccc2s1)C1CCN(C2=NS(=O)(=O)c3ccccc32)CC1 | ? | 60.4* | -26.3 | 0.0% | 75.9% | 61.4*
CCOC(=O)C1=C(C)NC(=O)NC1c1c(OCC(=O)N2CCCCC2)ccc2ccccc12 (stereo unspecified) | 25.3%[5.75 µM] | -1.5 | -12.5 | -7.4% | 11.7µM* | -7.3
Cc1nnsc1SCCNC(=O)c1c(F)cccc1F | 61.4% | -4.0 | 8.4 | 11.8% | 8.6% | 4.3
COC(=O)C1CCCCN1C(=O)c1cc(COc2cccc3cccnc23)on1 (stereo unspecified) | 100.6% | 1.3 | -4.8 | -10.4% | 13.1% | 0.5
CCSc1ccc([C@@H]2[C@@H]3C(=O)N(CC)C(=O)[C@@H]3[C@]3(C(=O)OC)CCCCN23)cc1OC | ? | · | -3.7 | ? | 13.1µM* | ·
O=C(NCc1cccnc1)c1ccccc1Br | -2.1% | 14.9 | 58.1 | 14.7% | 26.6% | 0.9
CC(=O)NN1C(=O)c2ccc3c4c(ccc(c24)C1=O)C(=O)N(NC(C)=O)C3=O | ? | -11.5 | -104.0* | 10µM* | ? | -4.8
Cc1cc(-c2ccccc2)nc2cc(C(=O)NCCCn3ccnc3)nn12 | ? | -0.7 | · | 2.1% | -28.2% | -1.2
Cc1ccc(Sc2cc(C(=O)NCCCN(C)C)c3ccccc3n2)cc1 | ? | -7.8 | -39.1 | ? | -7.5%[0.00184 µM] | -1.9
NC(=O)C1(N2CCCCC2)CCN(C(=S)Nc2ccc(F)cc2)CC1 | -16.0% | -4.9 | -11.2 | 40.0% | -2.2% | -4.9
N#CC(C#N)=NNc1ccc([N+](=O)[O-])cc1 | ? | 24.4 | -90.5* | 11.2µM* | ? | 2.1
Cn1c(=O)c2c(ncn2CC(=O)N/N=C/c2c[nH]c3ccccc23)n(C)c1=O | 9.7% | -3.5 | · | · | 16.9% | -1.7
CSc1ncc(Cl)c(C(=O)Nc2ccc(S(=O)(=O)N3CCC(C)CC3)cc2)n1 | · | · | -76.5* | · | · | ·
CCN(CC(O)CON=C1c2ccccc2-c2ccccc21)S(=O)(=O)c1ccc(C)cc1 (stereo unspecified) | 2.33µM* | -7.8 | -38.9 | ? | ? | -0.5
Nc1ccc(N=Nc2ccc(N)cc2)cc1 | 343.0% | 96.0 | 14.6 | -22.1% | 330.8% | 33.0*
